Tg IFNy HTS: T. gondii growth inhibition under IFN-gamma | Toxoplasma gondii growth in IFN-gamma-treated host cells; active compounds read low | activity change, negative = inhibition, % (concentration not given with the values) | 3.8% of 69,000 active; in the data active = activity change below about -70%, passing the limit was not always enough;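 also: host cells are HeLa cells infected with Toxoplasma gondii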
A number is an active result; – = inactive; ! = not active in a repeat. The entries come from a sample that favours hits as a whole.

SMILES	Tg IFNy HTS
C[C@H]1OC(O[C@H]2[C@@H](O)CC(O[C@H]3[C@@H](O)C[C@H](O[C@H]4CC[C@]5(C)C6CC[C@]7(C)[C@@H](C8=CC(=O)OC8)[C@@H](O)C[C@]7(O)[C@@H]6CC[C@@H]5C4)O[C@@H]3C)O[C@@H]2C)C[C@H](O)C1O (stereo partly specified)	-73.4
COc1ccc(Cl)cc1NC(=O)c1cc2cccnc2n(Cc2ccccc2)c1=O	–
COc1ccc(CC(N)c2ccc(C)cn2)cc1OC (stereo unspecified)	–
Cc1cc(N2CCN(CC(=O)OC3CC4CCC(C3)N4C)CC2)nc2ccccc12 (stereo unspecified)	–
Cc1nc(CN2CC3(CCNCC3)OCC2=O)cs1	–
CCN(CC)c1ccc(NC(=O)c2cc3cccnc3n(Cc3ccccc3)c2=O)c(C)c1	–
Cc1ccc(CN2CC[C@H]3[C@H](CO[C@H]3CNc3ncccn3)C2)o1	–
CCCC1CC2=CC(=O)CCC2(C)C2CCC3(C)C(CCC3(O)CCC(=O)O)C12 (stereo unspecified)	–
CCN(Cc1ccccc1)C(=O)c1cn(CC2CCCO2)cc(C(=O)NC2CCCCCCC2)c1=O (stereo unspecified)	–
Cc1nonc1CC(=O)NC1CCN(CC2(c3ccc(Cl)cc3)CCC2)CC1	–
O=C(NC(=S)Nc1cc(C(F)(F)F)cc(C(F)(F)F)c1)Oc1ccccc1	-98
C=C1[C@@H](C)[C@H]2[C@H](Cc3ccccc3)NC(=O)[C@]23OC(=O)/C=C\[C@H](O)CCC[C@@H](C)C/C=C/[C@H]3[C@@H]1O	–
C[CH2][Hg][S]c1ccccc1C(=O)O	-73!
CC12CCC3C4CCCC=C4CCC3C1CCC2O (stereo unspecified)	–
O=C(c1ccoc1)N1CC[C@H]2[C@@H]1CCN2Cc1cccnc1	–
O=C(Nc1ccc2c(c1)OCCO2)c1c(O)c2cccnc2n(Cc2ccccc2)c1=O	–
Cc1cc(C)cc(NC(=O)c2cc3cccnc3n(Cc3ccc(Cl)cc3)c2=O)c1	–
CC(=O)O[C@@H]1C[C@@]2(C)[C@H](c3ccoc3)C[C@H]3O[C@]32[C@]2(C)C(=O)C(=O)C3C(C)(C)C(=O)C=C[C@]3(C)C12 (stereo partly specified)	-83.3
COc1cc2c(cc1OC)[C@@H]1C(=O)c3ccc(OC)c(CC=C(C)C)c3O[C@@H]1CO2	–
O=Cc1cn(Cc2ccc(F)cc2)c2ccccc12	–
CC(=O)OC1CN2CCC1CC2 (stereo unspecified)	–
O=C(Nc1ccccc1)c1cc2cccnc2n(Cc2ccccc2F)c1=O	–
Cc1cc(C)c(NC(=O)c2cc3cccnc3n(Cc3ccccc3F)c2=O)c(C)c1	-83
Cc1cccc(CNC(=O)c2c(O)c3cccnc3n(Cc3ccccc3)c2=O)c1	-119
CN(C)[C@@H]1CCN(C(=O)Cc2ccsc2)[C@H]1Cc1cnn(C)c1	–
SMILES	Tg IFNy HTS
COc1ccc(CC(=O)N2CCN(Cc3ccc4c(c3)OCO4)CC2)cc1OC	–
C=CCNC(=O)c1cc2cccnc2n(Cc2ccccc2)c1=O	–
c1cnc(N2CCO[C@H]3CN(Cc4cccs4)C[C@@H]32)nc1	-71
C=CCN1CCC23c4c5ccc(O)c4OC2/C(=N\NC(=O)c2ccccc2)CCC3(O)C1C5 (stereo unspecified)	–
CC1(C)C(=O)C=C[C@@]2(C)C1C(=O)C(=O)[C@]1(C)C2CC[C@@]2(C)[C@H](c3ccoc3)C[C@H]3O[C@]321 (stereo partly specified)	-79
Oc1c(I)cc(I)cc1I	–
Cc1ccc(CN2CC3C[C@@H](O)CN3C[C@H]2C)o1 (stereo partly specified)	–
O=C(Nc1ccc(F)cc1)c1cc2cccnc2n(Cc2ccc(F)cc2)c1=O	–
O=C(Nc1cccc(F)c1)C1CCC2(CNC2)O1 (stereo unspecified)	–
CN(C)C(=O)Oc1ccc(Br)cc1C(=O)Nc1ccc(F)c(Cl)c1	-101
O=C(NC[C@@]12COC[C@@H]1CN(Cc1cccs1)C2)c1cccnc1	–
C=CCOC1C2CCC1N(Cc1cccc(C)n1)CCO2 (stereo unspecified)	-71
O=C(c1cccc(Cl)c1)C1CCCN(C2CCCCC2)C1 (stereo unspecified)	–
C/C(=C\c1csc(C)n1)[C@@H]1C[C@@H]2O[C@@H]2CCC[C@H](C)[C@H](O)[C@@H](C)C(=O)C(C)(C)[C@@H](O)CC(=O)O1	–
CO[C@@H]1C(O)[C@H](O[C@H]2CC[C@@]3(C=O)[C@H](CC[C@@H]4[C@@H]3CC[C@]3(C)[C@@H](C5=CC(=O)OC5)CC[C@]43O)C2)OC(C)[C@@H]1O (stereo partly specified)	-75
CN1C(=O)C2(CCN(C3CCOC3)CC2)c2ccccc21 (stereo unspecified)	–
COCc1cncc2c1CCN(S(=O)(=O)c1cccs1)C2	–
C=CCO[C@@H]1C[C@@H]2CN(C(=O)c3ccncc3)CCN2C1	–
Cc1ccc(CN2CCOC3CC(COc4ccccn4)CC32)s1 (stereo unspecified)	–
COc1ccc(NC(=O)c2cc3cccnc3n(Cc3ccc(Cl)cc3)c2=O)cc1OC	–
Cc1cc(CN2CCO[C@@H]3[C@H]2CC[C@H]3OCC(=O)N(C)C)no1	–
CN1CC[C@H]2[C@@H]1CCN2S(=O)(=O)c1cccs1	–
CCc1ccc(NC(=O)c2c(O)c3cccnc3n(Cc3ccccc3)c2=O)cc1	–
COCCN1CCCC2(CCNC2)C1 (stereo unspecified)	–
Cc1nccc(-c2ccc(-c3noc(CN4C5CCC4CC(O)(c4ccco4)C5)n3)cc2)n1 (stereo unspecified)	–
SMILES	Tg IFNy HTS
CCCN1CCC[C@@H]2Cc3nc(N)ncc3C[C@H]21	–
Cc1ccc(N2CCO[C@@H]3CN(Cc4ccoc4)CC[C@H]3C2)nn1	–
Cc1cccc(COC2CC3CN(Cc4cccs4)CCN3C2)n1 (stereo unspecified)	–
Cc1ccc(NC(=O)c2cc3cccnc3n(Cc3ccc(F)cc3)c2=O)c(C)c1	–
CS(=O)(=O)c1ccc(-n2ncc3c2CC2CCC3N2C(=O)CCc2ccccc2)cc1 (stereo unspecified)	–
O=C(NC(=O)c1c(F)cccc1F)Nc1cc(Cl)c(OC(F)(F)C(F)C(F)(F)F)cc1Cl (stereo unspecified)	-76
Cc1ccc(OC[C@H]2CO[C@@H]3CN(Cc4cccs4)C[C@@H]23)cn1	–
O=C(Nc1ccccc1F)c1c(O)c2cccnc2n(Cc2ccccc2)c1=O	–
N#CC1CC2CC1N(Cc1ccccc1)C2 (stereo unspecified)	–
CNC(=O)[C@H]1CC2CN(C(=O)Cc3cccs3)CC2N1C(C)C (stereo partly specified)	–
CCn1nc(C)c(CNC(C)Cn2ccnc2)c1C (stereo unspecified)	–
CN1CCN(S(=O)(=O)C2CC2)Cc2cccnc21	–
Fc1cc(F)c2c(c1)[C@H]1C=CC[C@H]1C(c1cccnc1)N2 (stereo partly specified)	-73.8
Cc1cc(C)c(NC(=O)c2cc3cccnc3n(Cc3ccc(F)cc3)c2=O)c(C)c1	-78

Assay outcomes (PubChem BioAssay)
